What all share (assay type): functional
Experiment [1] has as its target Solute carrier family 2, facilitated glucose transporter member 1 (Homo sapiens) (UniProt P11166). Description: ST_JUDE_LEISH: Cytotoxicity at 2uM final concentration against transgenic Leishmania Mexicana promastigotes LmGLUT1 that are glucose transport deficient and complemented with the human glucose transporter GLUT1. Activity is measured by DNA content using SYBR green in vitro.

The target in experiment [2] is Hexose transporter 1 (Plasmodium falciparum) (UniProt O97467). Description: ST_JUDE_LEISH: Cytotoxicity at 2uM final concentration against transgenic Leishmania Mexicana promastigotes LmPfHT that are glucose transport deficient and complemented with the Plasmodium falciparum hexose transporter. Activity is measured by DNA content using SYBR green in vitro.
Experiment [3] deals with Glucose transporter (Leishmania mexicana) (UniProt O61059). The experiment is described as follows: ST_JUDE_LEISH: Cytotoxicity at 2uM final concentration against transgenic Leishmania Mexicana promastigotes LmGT2 that are glucose transport deficient and complemented with the L. Mexicana glucose transporter 2. Activity is measured by DNA content using SYBR green in vitro.

Structures are written as SMILES.

Chain of Solute carrier family 2, facilitated glucose transporter member 1 (Homo sapiens) (P11166 whole entry): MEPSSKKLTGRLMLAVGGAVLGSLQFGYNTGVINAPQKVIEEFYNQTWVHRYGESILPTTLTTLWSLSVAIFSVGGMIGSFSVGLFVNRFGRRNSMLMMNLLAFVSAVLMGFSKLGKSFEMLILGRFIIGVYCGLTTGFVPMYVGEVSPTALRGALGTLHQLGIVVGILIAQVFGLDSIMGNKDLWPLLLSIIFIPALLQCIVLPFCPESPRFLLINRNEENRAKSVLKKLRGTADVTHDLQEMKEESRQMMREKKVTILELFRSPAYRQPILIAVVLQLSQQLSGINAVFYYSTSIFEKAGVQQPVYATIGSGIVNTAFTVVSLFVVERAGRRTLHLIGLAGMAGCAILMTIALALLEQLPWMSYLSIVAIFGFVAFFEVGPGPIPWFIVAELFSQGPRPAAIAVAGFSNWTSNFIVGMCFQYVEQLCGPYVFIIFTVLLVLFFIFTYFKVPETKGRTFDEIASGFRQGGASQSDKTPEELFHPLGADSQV

As a reminder, the inhibition is the change of the read-out against control, counted positive when it falls. Consider `c1ccc(Oc2ccc(Nc3ccnc(Nc4cccc(CNCCCN5CCOCC5)c4)n3)cc2)cc1`, for which the inhibition was -3.58% in experiment [1], -2.31% in experiment [2] and -1.79% in experiment [3].
Regarding `COc1cc(F)c2nccc([C@@H](O)CN3CCC(NCc4nc5cccc(F)c5[nH]4)CC3)c2c1`, the inhibition in experiment [1] turned out to be 6.27%; in experiment [2], 0.25%; in experiment [3], 3.66%.
For `COc1ccc2[nH]ccc(=NN=Cc3ccc(F)cc3)c2c1`, the inhibition was 2.33% in experiment [1], -0.63% in experiment [2] and -0.34% in experiment [3].
The corresponding values for `COc1ccc2nc(N=C3NC4(c5ccccc5)NC(=Nc5nc6ccc(OC)cc6[nH]5)NC4(c4ccccc4)N3)[nH]c2c1` (stereo not given) are -1.9%, -0.84% and -0.87%.
The corresponding values for `O=C(NC(c1ccccc1)c1ccc2cccnc2c1O)c1ccccc1` (stereo not given) are 4.04%, 6.18% and 4.35%.
The corresponding values for `CCc1c(CCNCCCCCCNCCc2ccc([N+](=O)[O-])cc2)ccc(O)c1O` are -1.33%, -0.9% and 0.31%.
Turning to `Cn1cncc1C(=O)Nc1cccc(-c2ccc(-c3nc4ccccc4[nH]3)s2)c1`, the inhibition in experiment [1] was 3.45%; in experiment [2], 2.88%; in experiment [3] it was 4.94%.
The corresponding values for `NCc1ccc(CNCc2ccc(-c3ccc(-c4nc5cc(C(F)(F)F)ccc5[nH]4)s3)cc2)cc1` are 0.59%, 1.45% and 0.6%.
The corresponding values for `COc1cc2ccccc2cc1OCCCN1CCN(CC(c2ccc(F)cc2)N2CCN(C(C)C)CC2)CC1` (stereo not given) are -2.97%, -0.78% and 2.29%.
Regarding `CCCCC(CC)C(=O)C(NC(=O)[C@H](CSC(c1ccccc1)(c1ccccc1)c1ccccc1)NC(=O)OC(C)(C)C)C(=O)OC` (stereo not given in full), the inhibition in experiment [1] came out at 3.84%; in experiment [2], 3.76%; in experiment [3], 3.51%.
The corresponding values for `O=C(Nc1cc(F)cc(F)c1)NC1CCN(CCCCCNC(=O)C2CC2c2ccc(Cl)c(Cl)c2)CC1` (stereo not given) are 0.3%, -0.08% and -2.77%.
The matching figures for `CN1CCC(N2CCN(Cc3ccc(-c4ccc(-c5nc6cc(F)ccc6[nH]5)s4)cc3)CC2)CC1`: 2.75%, 2.55% and -0.25%.
The matching figures for `CC(=O)N(C)C1CCN(Cc2ccc(-c3cccc(-c4nc5cc(F)ccc5[nH]4)c3)cc2)C1` (stereo not given): 1.27%, -0.26% and 1.68%.
Turning to `Cc1cc(C)c(C(=O)Nc2n[nH]c3nnc(-c4cccc(F)c4F)cc23)c(C)c1`, the inhibition in experiment [1] is 0.09%; in experiment [2], -0.09%; in experiment [3] it was 0.28%.
Regarding `CC(C)(C)c1cc2cc(Nc3ccnc4cc(-c5nccs5)ccc34)ccc2[nH]1`, the inhibition stood at 6.8% in experiment [1], 7.87% in experiment [2] and 5.41% in experiment [3].
The matching figures for `CCN1CCN(c2cc(C)c3cc(NC(=O)c4ccc(C(C)(C)C)cc4)ccc3n2)CC1`: -0.6%, 2.13% and 1.59%.
The corresponding values for `C=C(C)C1CC=C(CN2CCC(N3CCc4cc(NC(=O)c5cc(C)on5)ccc43)C2)CC1` (stereo not given) are 2.54%, 4.39% and 4%.
For the compound `Cc1ccc(O)c(-c2cc(C(=O)Nc3ccc(S(=O)(=O)N4CCCCCC4)cc3)[nH]n2)c1`, the inhibition is -2.76% in experiment [1], -1.17% in experiment [2] and -0.85% in experiment [3].
For the compound `COc1cc2c(Nc3cccc(NC(=O)c4ccccc4)c3)ncnc2cc1OCCCN1CCOCC1`, the inhibition in experiment [1] stood at 0.63%; in experiment [2] it was 2.08%; in experiment [3], 0.27%.
The corresponding values for `N#Cc1cccc(COC(=O)C2=C(COc3ccccc3Cl)NC(=O)NC2c2c[nH]c3cnccc23)c1` (stereo not given) are 9.04%, 6.63% and 6.83%.
`CC(CN1CCN(C)CC1)C(=O)Nc1cccc(-c2ccc(-c3nc4ccccc4[nH]3)s2)c1` (stereo not given): the inhibition in experiment [1] is -1.1%; in experiment [2], -1.46%; in experiment [3], -3.97%.
The corresponding values for `COc1cc2c(OC)cccc2cc1CNCCCCCCNCc1cc2cccc(OC)c2cc1OC` are 0.11%, 6.08% and -0.11%.
In the case of `CC(C)CC1c2[nH]c3ccccc3c(=O)c2CN1C(=O)OC(C)(C)C` (stereo not given), the inhibition in experiment [1] is 2.72%; in experiment [2], 2.68%; in experiment [3], 1.8%.
`COc1ccc(Cl)cc1NC(=O)CN(C)C(=O)c1cnn(-c2ccccc2)n1`: the inhibition in experiment [1] was 1.85%; in experiment [2], -0.34%; in experiment [3], 3.11%.
The matching figures for `Cc1ccc(NC(=O)c2ccc3ncccc3c2)cc1OC1CCN(C(C)C)C1` (stereo not given): 8.85%, 10.2% and 9.34%.
For `Cc1ccc(NC(=O)Nc2ccc(Cl)c(C(F)(F)F)c2)cc1-c1ccc(C(=O)Nc2ccncc2)cc1`, the inhibition in experiment [1] turned out to be 3.55%; in experiment [2], 2.27%; in experiment [3] it was 3.98%.
The matching figures for `CC(=O)Nc1ccc(S(=O)(=O)N2CCN(c3nc(NC4CCCC4)c4ccccc4n3)CC2)cc1`: 0.69%, 3.35% and 2.94%.
The matching figures for `CS(=O)(=O)NCCCNCc1ccc(-c2cccc(-c3nc4cc(F)ccc4[nH]3)c2)cc1`: -2.11%, 0.22% and -0.29%.
Take `COc1ccccc1CCNc1nc(C)cc(N[C@@H](Cc2ccccc2)C(=O)NCCOc2ccccc2)n1`: the inhibition in experiment [1] is 1.72%; in experiment [2], 1.1%; in experiment [3], -2.09%.
As for `Oc1ccc2[nH]cc(C3CCN(CCC(c4ccccc4)c4ccccc4)CC3)c2c1`, the values for the inhibition in experiment [1], in experiment [2] and in experiment [3] were 4.66%, 3.07% and 4.21%, respectively.
Consider `N#Cc1cccc(Nc2nccc(Nc3ccc(Oc4ccccc4)cc3)n2)c1`, for which the inhibition amounted to 6.87% in experiment [1], 5.4% in experiment [2] and 0.2% in experiment [3].
The matching figures for `Cc1cccc2nc(-c3ccc(-c4ccc(CNCCCNS(C)(=O)=O)cc4)s3)[nH]c12`: 7.9%, 8.05% and 6.95%.
The matching figures for `Cc1[nH]c(C)c(-c2ccc(OCc3ccc(OC(F)(F)F)cc3)nc2)c(=O)c1Br`: 8.89%, 13.8% and 3.44%.
The matching figures for `Cc1ccc(F)c(OC2CCN(c3ccc(C(=O)NC4CC4)cn3)CC2)c1`: 0.56%, 1.76% and -3.52%.
Take `CCCCCCNc1c2ccccc2nc2ccccc12`: the inhibition amounted to 4.99% in experiment [1], 9.27% in experiment [2] and 3.25% in experiment [3].

Values taken from ChEMBL document CHEMBL3433997, “St. Jude Leishmania screening dataset” (2016).
